One assay addresses CD48. The assay is described as follows: pooled miR-30 sensor sort-seq; sequence = guide strand. The conditions noted are these: shRNA.
For the sequence TTCTACAATCTTCTGGTCGAAA, the sensor-assay potency score (higher = more potent) was -0.694.
The same measure, in the same setting: the figure for TATACAGTCTCTGTCCTGGTGA is -0.4.
On the same count and under the same terms, the figure for TTGCTGCTCACAGAATTGCTGA is -0.332.
Still for that read-out and setting: under TTGGATTCAAAGTACTTAGATT stands -1.05.
The sequence TACAGGGTCAAGCACTTGCAGC gave a sensor-assay potency score (higher = more potent) of -1.55.
The same measure, in the same setting: the figure for TGAGGATCAAGTCTGACCCTGC is 0.0902.
As to TTAACTTGAAAATCCTCGTTGA, the sensor-assay potency score (higher = more potent) worked out at 1.27.
Still for that read-out and setting: under TAATTCAGCAGCATGCTTCTGG stands 0.539.
Same read-out and setting: under TTCTTGCTCATTCCCAGTCTTT stands -1.11.

The next assay has as its target CD58. Described as above. As to conditions: shRNA.
TTAAAAGATGAGAAAGCTCTGA: the sensor-assay potency score (higher = more potent) is -0.214.
Still for that read-out and setting: the figure for TTGTGGAAGATCATTTTCCATC is -1.11; for ATATACAGCACAATACATGTTG it is 0.0974.
The same measure, in the same setting: under TTCTTCTTAAAGCAGCTGCTTC stands -0.594; under TAAAAGATGAGAAAGCTCTGAA, 0.844.
The same measure, in the same setting: the figure for TAATAAGTTGATGACAGCCAAA is -1.7; for TATACAGCACAATACATGTTGT it is -0.688; for TTGAGTTACGTTTACATTGCTC it is -0.143.
The sequence TTGTTTTTTCCATAGGACCTCT gave a sensor-assay potency score (higher = more potent) of -0.0433.
In turn, TTATCCTTTTGTTTTTTCCATA yielded a sensor-assay potency score (higher = more potent) of -1.18.
TTAAAATATATACTGGTTGAGT gave a sensor-assay potency score (higher = more potent) of -0.467.
The same measure, in the same setting: the figure for TTTGTTGGGAAAAACAGCTGAT is -0.0646; for TACATGTTGTAATTACTGCTAA it is -0.161.
On the same count and under the same terms, under TAAAATAATTTAGTTATGCTGT stands -0.222; under TAATGCTCTGGTATCATGCATT, -0.599; under TTACAAAAGTATCTACATCATC, -0.687.
The same measure, in the same setting: the figure for TTCATATACAGCACAATACATG is -1.42; for TAAAGAAAGAACTTCATGGTAT it is 0.701; for TTGCTCCATAGGACAATCCCAT it is -1.06.
Take TATAAGTGCATATCTGTGTCTT: the sensor-assay potency score (higher = more potent) is 0.724.
Still for that read-out and setting: under TACAGCACAATACATGTTGTAA stands -0.704; under TTTAAAGGCACATTGCTTGGTA, 0.706; under TTTCATACTCATCTTCATCTGA, 0.555.

The next assay addresses CD86. The description is as above. As to conditions: shRNA.
In turn, TAAGCTTGAATCTTCAGAGGAG had a sensor-assay potency score (higher = more potent) of 0.681.
Same read-out and setting: the figure for TAACTGTTGGAAGTACAGCTGT is -0.0777; for TGATACATTGATACAAGCCCTT it is -0.31.
On the same count and under the same terms, under TCATATTGCTCGTAACATCAGG stands -0.912; under TTATATTAGAAATTGGTACTAT, 0.249; under AAGATGGTCATATTGCTCGTAA, -0.638.
Still for that read-out and setting: the figure for TAGAATTAGACAGAAAACCATC is -0.951; for TTGTGAAGTCTCAGGGTCCAAC it is -1.21.

The values above are taken from the OligoGym collection.
Further: reference of the scale not given here.
